From PubChem BioAssay
JMJD2E inh = inhibitors of human JMJD2E histone demethylase | JMJD2E catalytic domain, FDH-coupled NADH fluorescence (FDH is formaldehyde dehydrogenase) | Potency, µM (series often up to 57.1 µM), most hits filed as inhibitors | actives 1.6% (n = 230,000); further: nearly all actives have a fitted effect of over 50% in size
Target sequence (B2RXH2 1-337 limits assumed): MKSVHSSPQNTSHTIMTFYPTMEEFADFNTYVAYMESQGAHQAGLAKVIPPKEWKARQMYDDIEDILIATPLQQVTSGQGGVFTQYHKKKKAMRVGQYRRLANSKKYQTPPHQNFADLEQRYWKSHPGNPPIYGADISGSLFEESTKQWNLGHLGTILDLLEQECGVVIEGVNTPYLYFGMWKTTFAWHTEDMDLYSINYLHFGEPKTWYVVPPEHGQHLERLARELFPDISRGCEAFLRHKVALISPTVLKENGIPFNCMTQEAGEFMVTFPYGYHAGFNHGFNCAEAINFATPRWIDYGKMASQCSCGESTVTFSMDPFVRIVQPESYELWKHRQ
Tau FP inhib = inhibitors of human tau fibril formation; P10636; K18 P301L tau heparin fibrillization, Alexa594 FP, 6 h; Potency, µM (doses to about 57.7 µM), hits mostly inhibitors; actives 0.39% (n = 280,000); AID 1468; active means well fitted curve in the direction sought with a large enough effect; inconclusive means small, poorly fitted or top-dose-only effect, or another doubt; inactive means no such curve, though single readings can be large; an effect the other way counts as inactive or inconclusive; further: nearly all actives have a fitted effect of over 55% in size
Target sequence (P10636 561-689 P618L limits assumed): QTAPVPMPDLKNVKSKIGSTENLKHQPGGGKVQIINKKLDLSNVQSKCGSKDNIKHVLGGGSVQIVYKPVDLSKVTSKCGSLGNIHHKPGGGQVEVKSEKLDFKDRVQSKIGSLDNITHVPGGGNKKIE
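FP of Alexa 594-tau after heparin (20 uM) induction. Substrate: human K18 P301L, 15 uM unlabeled, 0.24 uM labeled. Buffer 100 mM sodium acetate pH 7. 6 hr, 37 C.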
Tau fibril ThT = inhibitors of human tau fibril formation, thioflavin T binding. P10636. recombinant tau K18 P301L, heparin-induced fibrillization, ThT fluorescence. Potency, µM (top dose mostly 57.4 µM), actives largely listed as inhibitors. actives 2.1% (n = 270,000). AID 1460; active means well fitted curve in the direction sought with a large enough effect; inconclusive means small, poorly fitted or top-dose-only effect, or another doubt; inactive means no such curve, though single readings can be large; an effect the other way counts as inactive or inconclusive; further: nearly all actives have a fitted effect of over 55% in size
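Heparin-induced (20 uM) aggregation of recombinant human K18 P301L tau, 15 uM unlabeled with 0.24 uM labeled, pH 7 acetate buffer, 6 hr at 37 C with compound. Fibrils quantified by 30 uM ThT fluorescence after 1 hr ambient incubation.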
ALDH1A1 block = ALDH1A1 (human) enzyme inhibition; P00352; Purified ALDH1A1, NADH fluorescence, propionaldehyde substrate; Potency, µM (series often up to 75.3 µM), hits mostly inhibitors; actives 7.3% (n = 220,000); AID 1030
Tau fluor counter = counter-screen for tau fibril formation inhibitors. tau K18 P301L (four-repeat tau fragment) Alexa594 fluorescence, heparin fibrillization. Potency, µM (doses to about 57.7 µM). actives 0.93% (n = 280,000). AID 1463; active means well fitted curve in the direction sought with a large enough effect; inconclusive means small, poorly fitted or top-dose-only effect, or another doubt; inactive means no such curve, though single readings can be large; an effect the other way counts as inactive or inconclusive; further: nearly all actives have a fitted effect of over 55% in size
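Human K18 P301L tau (15 uM unlabeled plus 0.24 uM Alexa 594-labeled, final) in 100 mM sodium acetate pH 7 was mixed with compound and 20 uM heparin and incubated 6 hr at 37 C.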
HPGD block = blocks human HPGD enzyme activity; P15428; purified HPGD, NADH fluorescence kinetic, PGE2 substrate; Potency, µM, actives largely listed as inhibitors; actives 4.3% (n = 150,000); AID 894
Target sequence (P15428 whole entry, looked up): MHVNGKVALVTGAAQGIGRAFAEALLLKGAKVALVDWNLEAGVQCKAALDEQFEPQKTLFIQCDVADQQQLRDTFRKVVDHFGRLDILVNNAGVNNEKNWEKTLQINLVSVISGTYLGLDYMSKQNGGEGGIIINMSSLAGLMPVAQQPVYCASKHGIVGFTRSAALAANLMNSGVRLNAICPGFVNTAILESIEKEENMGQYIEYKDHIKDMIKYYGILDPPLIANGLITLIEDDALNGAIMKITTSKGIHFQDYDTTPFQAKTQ
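NADH formation kinetics: reaction with 30 uM PGE2 and 1 mM NAD+ (final), 20 nM enzyme, Tris-HCl pH 8 with Tween 20, after 15 min compound preincubation at room temperature. Fluorescence change, last versus first of five reads.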
Numbers stand for hits; . = inactive; ? = inconclusive; / = not tested or not shown; [ ] = dose if it differs, or a comment. Sampled rows, rich in hits. Any-hit rate of the full collection: about 9.9%. Unless noted, the call rests on the fitted dose curve; in most records, active means well fitted inhibition curve with a large enough effect (not every such curve was filed as active); inconclusive means small, poorly fitted or top-dose-only effect, or another doubt; inactive means no such curve, though single readings can be large or run the other way.

SMILES | JMJD2E inh | Tau FP inhib | Tau fibril ThT | ALDH1A1 block | Tau fluor counter | HPGD block
COc1ccc([C@@H]2[C@@H](O)[C@H](O)[C@@H](C)N2C)cc1OC | . | . | . | . | . | .
CC1=C(C)NC(=S)SC1 | . | . | ? | 22.4µM | . | ?
N=C(N)c1ccc(/C=C/c2ccc(C(=N)N)cc2O)cc1 | 28µM | . | ? | . | . | /
O=c1c2[nH]c3ccccc3c2ncn1C1CCCCC1 | ? | . | . | ? | . | .
O=C(Nc1ccccc1)c1ccccc1C(=O)N1CCCCC1 | . | . | . | . | . | /
O=S(=O)(c1cccs1)N1CCN(CC(O)COc2cccc(Br)c2)CC1 (stereo unspecified) | ? | . | . | 20µM | . | .
CCCCCCC(=O)N(O)C1CC(=O)N(c2ccc(C)cc2)C1=O (stereo unspecified) | . | . | ? | 0.45µM | . | 7.9µM
CCCN(CCC)CCCNC(=O)Cn1ncn2c(cc3sc(CC)cc32)c1=O | / | . | . | / | . | /
CCOC(=O)Cc1ccc(NC(=O)N2CC(CC)Oc3ccccc32)cc1 (stereo unspecified) | / | . | . | / | . | /
S=c1nc(-c2cccc(Cl)c2)[nH][nH]1 | ? | . | . | ? | . | /
CC(=O)c1c(C)[nH]c(C(=O)OCc2ccccc2F)c1C | . | . | . | ? | . | /
Cc1ccccc1NC(=O)c1ccc(Cl)c(NC(=O)c2ccncc2)c1 | . | . | . | . | . | .
COc1ccc(C2C(C#N)=C(N)Oc3c2c(C)nn3-c2ccccc2)cc1Cn1nc(C)c([N+](=O)[O-])c1C (stereo unspecified) | . | . | ? | 5µM | ? | ?
CCOC(=O)N1CCN(C(=O)CCl)CC1 | . | . | . | 0.56µM | . | /
CCC(C(=O)NCCN1CCN(C)CC1)n1c(C)c2cnn(-c3ccccc3)c(=O)c2c1C (stereo unspecified) | . | . | . | 22.4µM | . | .
COc1cc(C(=O)NC2(C(F)(F)F)C(=O)NC(C)=C2C#N)cc(OC)c1OC (stereo unspecified) | / | . | . | / | . | /
COc1cccc2c1cc1c(=O)n(CC(=O)N3CCN(c4cccc(C(F)(F)F)c4)CC3)nc(C)n12 | / | . | . | / | . | /
C[C@H]1C(c2ccc(F)cc2)=NN(c2ccccc2)[C@@H]1CO | / | ? | ? | ? | 25µM[quencher] | ?
O=C1C2C3C=CC(C2C(=O)N1C1CCCCC1)C1C2C(=O)N(C4CCCCC4)C(=O)C2C31 (stereo unspecified) | . | . | . | 1.41µM | . | .
CCC(=O)Nc1cc(C(=O)OCc2ccc(C(=O)Oc3ccccc3)cc2)ccc1C | . | . | . | . | . | .
O=C(c1cc(-c2cccs2)on1)N1CCCc2ccccc21 | . | . | . | 14µM | . | .
Clc1ccc(-c2nnc(NCc3ccccc3)c3ccccc23)cc1 | . | . | . | 22µM | . | 5.6µM
Cn1nc(C(F)(F)F)c(-c2ccccc2)c1NC(=O)CCC(=O)O | . | . | . | . | . | /
O=C(CN1CCN(S(=O)(=O)c2ccc(Br)cc2)CC1)Nc1ccccc1F | . | . | . | 28µM | . | .
N#CCc1c(C#N)c(N)nc(N2CCCC(O)C2)c1C#N (stereo unspecified) | ? | . | . | 3.55µM | . | /
SMILES | JMJD2E inh | Tau FP inhib | Tau fibril ThT | ALDH1A1 block | Tau fluor counter | HPGD block
C1=Nc2c(NCc3ccccc3)ncnc2Oc2ccccc21 | . | . | . | . | . | 25µM
Cc1ccc(NC(=O)N2CC=C(c3c[nH]c4ccccc34)CC2)cc1Cl | / | . | 6.3µM | / | 14µM[quencher] | /
CCCCCCNS(=O)(=O)c1ccc(NC(=O)C2CCCO2)cc1 (stereo unspecified) | . | . | . | . | . | .
COc1ccccc1-c1c(C)oc2cc(OCC(=O)OCc3ccccc3)ccc2c1=O | . | . | . | . | . | .
CCOCCCNC(=O)c1ccc(N2CCCC2)c(NS(=O)(=O)c2ccc(C)cc2)c1 | ? | . | ? | 7.94µM | . | /
CCc1ccc(Nc2cc(=O)n(C3CCCCC3)c(=O)[nH]2)cc1 | . | . | . | 1.3µM | . | .
CCc1cccc(NC(=O)NC(=O)Cn2nnc(C(=O)OC)c2C(=O)OC)c1 | . | . | . | . | . | .
CSCCC(NS(=O)(=O)c1ccccc1F)C(=O)OCc1ccccc1Cl (stereo unspecified) | . | . | . | 15.8µM | . | .
CC(C)COc1ccc(C(=O)Nc2ccc(SC(F)F)cc2)cc1 | . | . | . | . | . | .
C=CCC(Nc1ccc(OC)cc1)C(=O)OCC (stereo unspecified) | . | . | . | . | . | .
CC(=O)N1CCn2c3ccc(C)cc3c3cccc1c32 | . | . | ? | . | . | .
COC(=O)c1ccc(NC(=O)COc2ccc(S(=O)(=O)NC(C)(C)C)cc2)cc1 | . | . | . | ? | . | /
COc1ccc(N2Cc3cccc(C(=O)NC(C)CCc4ccco4)c3C2=O)cc1 (stereo unspecified) | ? | . | ? | 25.1µM | . | ?
O=C(/C=C/Sc1ccccc1)c1ccc(Cl)cc1 | . | . | ? | ? | . | .
CCOc1ccc(NC(=O)Cn2nnc(-c3nc(-c4ccncc4)no3)c2N)cc1 | / | . | . | / | . | /
OCCNc1nc(-c2cccnc2)nc2ccccc12 | . | . | . | 25.1µM | . | ?
CC(C)[C@H](Nc1nc(-c2ccccc2)nc2c1oc1ccccc12)C(=O)O | . | . | . | 1.1µM | . | .
Cc1cc(Nc2ccccc2)nn1C(=O)c1ccc(Br)cc1 | . | . | . | . | 7.94µM[quencher] | .
CCNCCCNCCCCNCCCNCC | . | . | . | . | . | .
CSc1ccccc1NC(=O)CSc1nnnn1-c1ccccc1SC | . | . | . | 11µM | . | .
CCN1CCCC1CN(Cc1cc2ccc(C)cc2[nH]c1=O)C(=S)Nc1ccc(OC)cc1OC (stereo unspecified) | . | . | ? | 20µM | . | .
CCS(=O)(=O)Nc1cccc(C(=O)O)c1 | . | / | / | / | / | /
COc1ccccc1N1CCN(Cc2cc(Br)c(O)c3ncccc23)CC1 | 25µM | . | ? | ? | ? | .
COc1cc(/C=N/Nc2nc3ccccc3[nH]c2=O)ccc1O | . | . | ? | . | . | /
O=C(CCSCCc1ccccn1)Nc1ccc(Cl)cc1 | / | . | . | / | . | /
Cc1n[nH]c(C)c1C(=O)CC1(O)C(=O)N(Cc2ccccc2)c2ccc(Br)cc21 (stereo unspecified) | . | . | . | 10µM | . | .
Cc1ccc(CNC(=O)c2c(-c3ccc(Br)cc3)noc2C)o1 | / | . | . | / | . | /
COc1cccc(C(=O)NC(=S)Nc2nnn(C)n2)c1 | . | . | . | 22µM | . | ?
